# According to PubChem BioAssay AID489043 (National Center for Advancing Translational Sciences (NCATS), 2010):
# Results filed as inconclusive are left out. Unmarked numbers belong to inactive results. Calls of active or inactive are those of the source. Calls come from the whole dose curve; as a rule, active = well fitted activation curve with a large enough effect; inconclusive = small, poorly fitted or top-dose-only effect; inactive = flat fitted curve, though single readings scatter.
# Target: Relaxin receptor 2 (Homo sapiens) (UniProt Q8WXD0)
# Assay: qHTS Assay for Agonists of the Relaxin Receptor RXFP1: RXFP2 Hit Validation; note: nearly all actives have a fitted effect of over 65% in size
# Details: HEK293 RXFP2 cAMP TR-FRET, 30 min; series mostly up to 44.7 µM; activation: at the top concentration
# Excerpt: NIH Chemical Genomics Center [NCGC] NIH Molecular Libraries Probe Production Centers Network [MLPCN] MLPCN Grant: R03 MH085705-01A1 Assay Submitter (PI): Alexander Agoulnik NCGC Assay Overview: The relaxin hormone is involved in the variety of biological functions in normal tissues and diseases. The role of relaxin is well-established in female reproduction and parturition, mammary gland and endometrial development, maintenance of myometrial quiescence during pregnancy. Relaxin signaling through its G protein-coupled receptor (GPCR) RXFP1 results in ECM remodeling through regulation of collagen deposition, cell invasiveness, proliferation and overall tissue homeostasis. […] Recombinant human relaxin (rhRlx) is currently being tested in clinical trials as a protective agent in congestive heart failure, in treating severe preeclampsia, and as an anti-fibrotic agent in systemic sclerosis. Upon relaxin binding RXFP1 activation leads to the activation of adenylate cyclase (AC) via Gs. cAMP will activate PKA, which phosphorylates many signaling proteins. Thus, detection of cAMP increase is an easy and reliable indication of relaxin receptor activation. To screen for agonists of the relaxin receptor, a HEK293T cell line stably transfected with RXFP1 was used. RXFP1 activation was assayed by changes in cAMP levels as detected with a time-resolved fluorescence energy transfer (TR-FRET) cAMP detection kit. This assay measures activation of a cell expressing RXFP2, another GPCR targeted by relaxin, to determine the selectivity of compounds for RXFP1.
# NCGC Assay Protocol Summary: This is a cell-based assay for cAMP second messenger response to screen for agonists of the RXFP2 receptor. The assay was conducted in the presence of a PDE4 inhibitor (Ro 20174). The cells were lysed and the cAMP levels were measured with a TR-FRET cAMP kit. Presence of cAMP in the cell lysate disrupts binding between the cryptate-labeled anti-cAMP and d2-labeled cAMP pair, leading to a decrease in the TR-FRET signal. Data were normalized to the controls for basal activity (buffer only) and 100% activity (29 nM porcine relaxin). The EC50 values were determined from concentration-response data modeled with the standard Hill equation 1536-well assay protocol for the HEK293 RXFP2 cAMP assay: (1) Add 3 ul HEK293 RXFP2 cell culture. 2000 cells/well in DMEM/F12, 10% FBS, 1x Pen/Strep (dispensed offline with MultiDrop Combi). (2) Incubate 16-24 hr at 37C, 5% CO2. (3) Add 1 ul 400uM Ro20174 in DPBS, 0.05% BSA, 0.005% Tween 20. (3) Add 23 nl compounds in DMSO solution. Final concentration was 0.5 - 58 uM. (4) Incubate 30 min at 37C, 5% CO2. (5) Add 1 ul cAMP-d2 in lysis buffer (HTRF cAMP HiRange kit, CisBio). (6) Add 1 ul anti-cAMP antibody-cryptate in lysis buffer (HTRF cAMP HiRange kit, CisBio). […]
# Potency is the fitted concentration of half-maximal effect.
# Relaxin receptor 2 (Homo sapiens), sequence (Q8WXD0 whole entry, looked up): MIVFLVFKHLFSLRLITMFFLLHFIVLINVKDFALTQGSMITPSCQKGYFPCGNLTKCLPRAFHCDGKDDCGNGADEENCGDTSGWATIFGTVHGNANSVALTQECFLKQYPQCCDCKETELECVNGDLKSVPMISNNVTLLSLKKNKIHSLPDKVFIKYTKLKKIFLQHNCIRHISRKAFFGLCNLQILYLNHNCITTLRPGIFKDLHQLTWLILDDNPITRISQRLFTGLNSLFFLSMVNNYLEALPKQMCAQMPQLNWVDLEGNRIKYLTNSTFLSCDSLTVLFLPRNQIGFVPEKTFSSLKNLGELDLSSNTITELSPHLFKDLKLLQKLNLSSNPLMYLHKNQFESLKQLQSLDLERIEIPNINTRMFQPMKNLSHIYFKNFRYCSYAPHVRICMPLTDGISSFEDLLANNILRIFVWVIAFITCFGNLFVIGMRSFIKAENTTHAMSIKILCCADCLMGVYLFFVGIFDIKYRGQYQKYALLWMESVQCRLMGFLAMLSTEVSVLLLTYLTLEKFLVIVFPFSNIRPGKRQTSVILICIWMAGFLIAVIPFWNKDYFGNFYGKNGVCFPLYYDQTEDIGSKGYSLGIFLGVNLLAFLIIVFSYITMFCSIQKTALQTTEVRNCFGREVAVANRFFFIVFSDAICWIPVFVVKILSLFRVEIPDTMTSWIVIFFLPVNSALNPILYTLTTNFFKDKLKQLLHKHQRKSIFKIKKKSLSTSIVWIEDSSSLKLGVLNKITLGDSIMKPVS
SMILES,Potency,activation
CCNC(=O)[C@H]1O[C@@H](n2cnc3c(N)ncnc32)[C@H](O)[C@@H]1O,0.974 µM (active),–
Nc1ncc2[nH]cnc2n1,17.4 µM (active),–
O=C(O)c1sc2cc(Cl)ccc2c1Cl,–,19.7%
CCC(Oc1cc(Cl)ccc1Cl)C(=O)N1CCC2(CC1)OCCO2 (centres undefined),–,2.36% [at 115 µM]
